From PubChem BioAssay
Activity calls are given as the source filed them.

Columns and labels:
[1] = binders of probe aFSTL3 on microarray, primary screen, stem cell growth factor project, biochemical, small-molecule microarray, fluorescence 635/667 (AID 1064); details: higher = more signal;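 note: measures binding of the biotinylated anti-FSTL3 antibody to printed compounds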
[2] = binders from COS7 lysate, DM2A8 probe, primary screen, torsin A project, cell lysate, small-molecule microarray, fluorescence 635/667 (AID 1065); details: higher = more signal, COS7 lysate expressing mutant human TOR1A
[3] = binders of probe aFGF2 on microarray, primary screen, stem cell growth factor project, biochemical, small-molecule microarray, fluorescence 635/667 (AID 1067); details: higher = more signal;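 note: measures binding of biotinylated aFGF2 protein to printed compounds on slides; z-score merges feature fluorescence and signal-to-noise across triplicate slides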
[4] = binders of probe aFGF10 on microarray, primary screen, stem cell growth factor project, biochemical, small-molecule microarray, fluorescence 635/667 (AID 1071); details: higher = more signal;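 note: score merges 667 nm spot intensity and signal to noise from triplicate slides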
[5] = target: Neurogenic locus notch homolog protein 2 (Homo sapiens) (UniProt Q04721); assay: Notch2 binders on small-molecule microarrays, primary screen, biochemical, small-molecule microarray, 635 nm fluorescence, stem cell growth factors (AID 1073); details: Notch2 binding, higher = more signal
[6] = target: Pro-neuregulin-1, membrane-bound isoform (Homo sapiens) (UniProt Q02297); assay: NRG1 binders on small-molecule microarrays, primary screen, psychiatric disease protein project, biochemical, small-molecule microarray, fluorescence 635/667 (AID 1075); details: NRG1 binding, 635 nm fluorescence, higher = more signal;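 note: score combines 667 nm spot fluorescence with signal to noise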
[7] = test system: Neuregulin-1 EGF-like domain; assay: binders of neuregulin-1 EGF-like domain, primary screen, biochemical, small-molecule microarray, 635 nm fluorescence (AID 1081); details: small-molecule microarray binding, higher = more signal;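 note: binding of the protein to compounds printed on small-molecule microarray slides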
[8] = FRG1 promoter luciferase signal modulators, primary screen, FRG1 inhibition for FSHD, cell-based, C2C12 myotubes, firefly/Renilla luciferase, luminescence (AID 1084); details: higher = more signal, called active from +8 up or from −8 down
[9] = binders of probe aFST on microarray, primary screen, stem cell growth factor project, biochemical, small-molecule microarray, fluorescence 635/667 (AID 1086); details: higher = more signal;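 note: score merges 667 nm fluorescence with signal-to-noise of each printed compound spot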
[10] = binders of probe aHhip on microarray, primary screen, stem cell growth factor project, biochemical, small-molecule microarray, fluorescence 635/667 (AID 1087); details: higher = more signal;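 note: score merges spot fluorescence at 667nm with spot signal to noise ratio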
[11] = test system: PRMT1 (protein arginine N-methyltransferase 1); assay: PRMT1 binders on small-molecule microarrays, primary screen, biochemical, small-molecule microarray, 635 nm fluorescence (AID 1088); details: small-molecule microarray binding, higher = more signal;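 note: binding of Prmt1 protein to compounds spotted on small-molecule microarray slides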
[12] = yeast growth modulation, basal conditions, primary screen, YJM789 clinical isolate, OD600, 24 h (AID 1089);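 note: growth of clinical yeast isolate S. cerevisiae YJM 789 seeded 1000 cells per well; test concentration not given here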; details: S. cerevisiae YJM789 growth, higher = more signal, called active from +8 up or from −8 down
[13] = fission yeast growth modulation, primary screen, strain 972, OD600, 24 h, no modulator (AID 1090);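 note: basal condition with compound alone and no growth modifier present; test concentration not given here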; details: S. pombe 972 growth, higher = more signal, called active from +8 up or from −8 down
[14] = S. cerevisiae growth modulation with rapamycin, primary screen, strain BY4716, OD600, 96 h (AID 1091); details: higher = more signal, called active from +8 up or from −8 down; note: test concentration not given here
[15] = target: Torsin-1A-interacting protein 2 (Homo sapiens) (UniProt Q8NFQ8); assay: LULL1 binders on small-molecule microarray, primary screen, cell lysate, human LULL1 lysate, 635/667 nm fluorescence (AID 1092); details: hLULL1 lysate binding, 635 nm fluorescence, higher = more signal;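 note: probe is lysate of COS7 cells overexpressing human LULL1; score merges per-feature 667 nm fluorescence with signal-to-noise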
[16] = E. coli growth modulation, two-sided OD650, primary screen, E. coli filamentation project, strain DRC41, 24 h (AID 1093); details: OD650, 24 h, higher = more signal, called active from +8 up or from −8 down;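 note: MC1000 strain lacking acrAB efflux and sulA so SOS filamentation is blocked; test concentration not given here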
[17] = small-molecule microarray binders of probe aLefty2, primary screen, biochemical, biotinylated probe, 635/667 nm fluorescence (AID 1094); details: higher = more signal;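 note: score merges spot fluorescence near 667 nm with spot signal-to-noise ratio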
[18] = test system: Noggin (protein binding on small-molecule microarray); assay: Noggin binders on small-molecule microarray, primary screen, biochemical, 635/667 nm fluorescence (AID 1095); details: 635 nm fluorescence, higher = more signal;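 note: score merges 667 nm feature fluorescence with signal to noise over triplicate slides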
[19] = target: Neurogenic locus notch homolog protein 3 (Homo sapiens) (UniProt Q9UM47); assay: NOTCH3 binders on small-molecule microarray, primary screen, biochemical, 635/667 nm fluorescence (AID 1096); details: NOTCH3 binding, 635 nm fluorescence, higher = more signal
[20] = small-molecule microarray binders of probe aEGFR, primary screen, biochemical, biotinylated probe, 635/667 nm fluorescence (AID 1097); details: higher = more signal;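 note: probe is a biotinylated anti-EGFR antibody binding compounds printed on slides; score combines fluorescence near 667 nm and signal to noise of each spot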

Chain of Neurogenic locus notch homolog protein 2 (Homo sapiens) (Q04721 whole entry, looked up, canonical isoform): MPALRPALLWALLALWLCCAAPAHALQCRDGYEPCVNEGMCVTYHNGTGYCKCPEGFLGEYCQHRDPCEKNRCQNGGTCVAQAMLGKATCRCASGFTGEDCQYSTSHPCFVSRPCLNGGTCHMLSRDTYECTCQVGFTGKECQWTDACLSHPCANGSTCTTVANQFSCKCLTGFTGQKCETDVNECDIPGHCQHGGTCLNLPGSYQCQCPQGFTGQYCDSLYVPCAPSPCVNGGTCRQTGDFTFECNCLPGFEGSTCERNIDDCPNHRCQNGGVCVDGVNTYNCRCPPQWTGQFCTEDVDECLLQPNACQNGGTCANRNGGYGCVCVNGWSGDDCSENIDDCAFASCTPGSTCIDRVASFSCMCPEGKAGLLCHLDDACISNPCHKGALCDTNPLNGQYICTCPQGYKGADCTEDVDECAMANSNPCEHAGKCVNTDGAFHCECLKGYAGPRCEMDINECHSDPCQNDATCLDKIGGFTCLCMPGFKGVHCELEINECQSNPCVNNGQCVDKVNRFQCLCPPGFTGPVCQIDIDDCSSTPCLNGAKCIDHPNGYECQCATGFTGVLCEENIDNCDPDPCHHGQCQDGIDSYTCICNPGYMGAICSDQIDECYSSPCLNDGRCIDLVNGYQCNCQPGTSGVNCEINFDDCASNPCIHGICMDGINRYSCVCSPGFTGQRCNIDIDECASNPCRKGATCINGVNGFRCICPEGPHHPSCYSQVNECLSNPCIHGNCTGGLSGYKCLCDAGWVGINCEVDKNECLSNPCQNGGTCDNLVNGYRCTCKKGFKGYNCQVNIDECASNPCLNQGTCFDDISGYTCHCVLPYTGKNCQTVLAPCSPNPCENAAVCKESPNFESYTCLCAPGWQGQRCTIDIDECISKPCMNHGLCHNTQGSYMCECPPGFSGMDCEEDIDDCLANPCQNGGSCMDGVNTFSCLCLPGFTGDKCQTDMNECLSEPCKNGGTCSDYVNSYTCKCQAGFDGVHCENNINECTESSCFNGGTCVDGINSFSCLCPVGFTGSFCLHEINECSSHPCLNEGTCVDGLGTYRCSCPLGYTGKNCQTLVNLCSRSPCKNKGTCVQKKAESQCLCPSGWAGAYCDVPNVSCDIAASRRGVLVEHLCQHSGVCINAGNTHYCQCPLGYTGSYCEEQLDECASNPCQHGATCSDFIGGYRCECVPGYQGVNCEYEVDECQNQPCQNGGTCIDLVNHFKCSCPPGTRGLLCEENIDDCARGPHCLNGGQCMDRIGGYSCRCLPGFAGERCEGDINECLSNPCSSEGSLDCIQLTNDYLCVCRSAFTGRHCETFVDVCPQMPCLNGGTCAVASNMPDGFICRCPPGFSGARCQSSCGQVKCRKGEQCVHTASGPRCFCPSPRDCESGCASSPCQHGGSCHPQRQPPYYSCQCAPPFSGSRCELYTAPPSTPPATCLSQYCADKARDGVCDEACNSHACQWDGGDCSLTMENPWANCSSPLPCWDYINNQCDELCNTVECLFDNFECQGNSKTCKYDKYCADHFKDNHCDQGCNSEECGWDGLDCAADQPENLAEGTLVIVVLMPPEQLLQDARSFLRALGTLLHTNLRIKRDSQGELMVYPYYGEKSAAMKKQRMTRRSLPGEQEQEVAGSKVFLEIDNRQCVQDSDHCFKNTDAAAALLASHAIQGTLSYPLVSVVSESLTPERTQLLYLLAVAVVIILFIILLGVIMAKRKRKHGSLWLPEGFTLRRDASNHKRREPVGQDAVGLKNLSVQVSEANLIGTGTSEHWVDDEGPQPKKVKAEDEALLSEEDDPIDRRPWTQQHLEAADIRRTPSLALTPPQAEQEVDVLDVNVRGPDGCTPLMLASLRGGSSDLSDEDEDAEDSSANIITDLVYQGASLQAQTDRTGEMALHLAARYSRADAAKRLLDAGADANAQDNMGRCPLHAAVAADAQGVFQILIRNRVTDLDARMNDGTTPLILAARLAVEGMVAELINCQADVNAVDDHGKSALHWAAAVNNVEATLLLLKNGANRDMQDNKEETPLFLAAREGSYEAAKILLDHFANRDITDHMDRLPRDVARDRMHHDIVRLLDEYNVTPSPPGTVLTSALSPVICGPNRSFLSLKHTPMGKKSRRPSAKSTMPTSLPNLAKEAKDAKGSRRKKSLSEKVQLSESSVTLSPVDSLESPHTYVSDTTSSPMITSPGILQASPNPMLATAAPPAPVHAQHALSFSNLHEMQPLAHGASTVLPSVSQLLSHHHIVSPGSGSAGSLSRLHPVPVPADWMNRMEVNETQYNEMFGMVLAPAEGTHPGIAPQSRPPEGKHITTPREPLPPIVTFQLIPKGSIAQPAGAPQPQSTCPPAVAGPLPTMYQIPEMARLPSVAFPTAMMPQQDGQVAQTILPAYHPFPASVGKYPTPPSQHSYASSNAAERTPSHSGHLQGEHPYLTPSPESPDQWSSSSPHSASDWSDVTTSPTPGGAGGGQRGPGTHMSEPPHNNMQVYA
Chain of Neurogenic locus notch homolog protein 3 (Homo sapiens) (Q9UM47 whole entry, looked up): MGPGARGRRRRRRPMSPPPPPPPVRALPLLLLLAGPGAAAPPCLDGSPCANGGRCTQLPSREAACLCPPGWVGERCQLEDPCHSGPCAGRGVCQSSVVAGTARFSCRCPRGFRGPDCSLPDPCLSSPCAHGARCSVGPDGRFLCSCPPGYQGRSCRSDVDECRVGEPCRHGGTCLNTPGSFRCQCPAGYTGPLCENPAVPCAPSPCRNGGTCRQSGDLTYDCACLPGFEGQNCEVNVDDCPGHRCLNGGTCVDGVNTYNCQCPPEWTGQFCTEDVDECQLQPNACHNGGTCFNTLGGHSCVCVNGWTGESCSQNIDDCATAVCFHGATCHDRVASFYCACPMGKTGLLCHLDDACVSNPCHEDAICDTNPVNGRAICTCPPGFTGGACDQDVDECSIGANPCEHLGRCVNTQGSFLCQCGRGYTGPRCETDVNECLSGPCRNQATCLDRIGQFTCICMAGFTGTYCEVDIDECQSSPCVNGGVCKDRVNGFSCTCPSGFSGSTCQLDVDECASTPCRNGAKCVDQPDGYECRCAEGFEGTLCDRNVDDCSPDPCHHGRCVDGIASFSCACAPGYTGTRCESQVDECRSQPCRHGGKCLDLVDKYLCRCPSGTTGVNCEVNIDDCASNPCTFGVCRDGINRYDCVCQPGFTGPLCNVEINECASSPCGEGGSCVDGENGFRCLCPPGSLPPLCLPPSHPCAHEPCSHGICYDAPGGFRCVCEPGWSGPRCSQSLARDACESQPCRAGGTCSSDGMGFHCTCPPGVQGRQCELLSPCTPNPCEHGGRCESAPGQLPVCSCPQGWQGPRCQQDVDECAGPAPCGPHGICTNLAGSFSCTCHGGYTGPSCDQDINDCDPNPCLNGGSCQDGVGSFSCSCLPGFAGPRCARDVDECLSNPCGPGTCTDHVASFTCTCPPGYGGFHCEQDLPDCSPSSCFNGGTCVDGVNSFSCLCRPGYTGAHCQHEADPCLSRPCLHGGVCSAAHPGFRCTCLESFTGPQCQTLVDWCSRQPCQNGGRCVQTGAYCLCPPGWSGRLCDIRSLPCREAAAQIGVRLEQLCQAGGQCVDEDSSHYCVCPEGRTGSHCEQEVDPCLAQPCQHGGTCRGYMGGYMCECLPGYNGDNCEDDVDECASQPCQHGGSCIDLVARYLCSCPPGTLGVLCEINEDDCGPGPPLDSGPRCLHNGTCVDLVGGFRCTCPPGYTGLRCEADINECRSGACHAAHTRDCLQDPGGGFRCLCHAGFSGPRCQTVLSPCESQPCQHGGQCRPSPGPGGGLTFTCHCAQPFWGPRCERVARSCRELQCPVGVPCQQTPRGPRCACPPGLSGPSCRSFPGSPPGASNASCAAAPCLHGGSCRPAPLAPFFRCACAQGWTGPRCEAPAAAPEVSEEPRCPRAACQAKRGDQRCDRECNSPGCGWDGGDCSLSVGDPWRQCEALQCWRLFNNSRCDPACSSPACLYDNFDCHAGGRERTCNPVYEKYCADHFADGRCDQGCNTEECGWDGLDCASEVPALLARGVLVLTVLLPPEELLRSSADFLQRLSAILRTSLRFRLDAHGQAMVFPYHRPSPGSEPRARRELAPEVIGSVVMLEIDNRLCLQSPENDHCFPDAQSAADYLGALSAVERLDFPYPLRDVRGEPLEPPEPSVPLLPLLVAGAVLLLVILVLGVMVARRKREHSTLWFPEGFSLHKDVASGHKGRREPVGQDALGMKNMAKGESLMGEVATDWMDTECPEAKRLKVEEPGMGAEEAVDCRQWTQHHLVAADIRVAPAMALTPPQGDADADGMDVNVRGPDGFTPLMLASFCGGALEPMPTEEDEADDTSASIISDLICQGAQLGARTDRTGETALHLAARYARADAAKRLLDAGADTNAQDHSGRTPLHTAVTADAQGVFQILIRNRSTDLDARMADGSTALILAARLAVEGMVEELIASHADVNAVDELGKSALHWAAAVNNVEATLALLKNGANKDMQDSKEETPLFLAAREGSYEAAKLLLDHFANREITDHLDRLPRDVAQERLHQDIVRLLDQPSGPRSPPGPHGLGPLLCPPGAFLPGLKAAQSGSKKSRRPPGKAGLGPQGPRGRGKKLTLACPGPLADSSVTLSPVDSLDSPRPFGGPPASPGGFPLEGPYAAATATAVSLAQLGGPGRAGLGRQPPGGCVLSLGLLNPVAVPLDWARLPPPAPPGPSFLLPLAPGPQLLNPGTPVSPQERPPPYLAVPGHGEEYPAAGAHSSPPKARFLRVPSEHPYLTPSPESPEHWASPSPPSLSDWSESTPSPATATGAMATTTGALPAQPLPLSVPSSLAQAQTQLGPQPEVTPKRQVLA

Compound	composite z-score [1]	composite z-score [2]	composite z-score [3]	composite z-score [4]	composite z-score [5]	composite z-score [6]	composite z-score [7]	z-score [8]	composite z-score [9]	composite z-score [10]	composite z-score [11]	z-score [12]	z-score [13]	z-score [14]	composite z-score [15]	z-score [16]	composite z-score [17]	composite z-score [18]	composite z-score [19]	composite z-score [20]
CN1C(=O)C2C(C1=O)C1C=C(CCCO)C2C(c2cccs2)N1Cc1cc2c(cc1Br)OCO2 (stereo not given)	-0.262	0.725	0.131	0.645	1.62	2.19	1.28	-3.26 (inactive)	1.6	-0.109	1.54	-0.653 (inactive)	-1.25 (inactive)	-0.631 (inactive)	3.41	1.12 (inactive)	0.0923	0.639	1.03	0.095
C=CCNC(=O)[C@@H]1[C@H]2C(=O)O[C@H](c3ccccc3)[C@H](c3ccccc3)N2[C@H](c2ccc(OCCO)cc2)[C@@]12C(=O)N(C(=O)OCCOC)c1ccc(C#CCCO)cc12	-0.209	-0.28	-0.0203	0.508	1.33	1.24	1.19	-0.0789 (inactive)	0.273	-0.164	1.55	-0.0915 (inactive)	0.269 (inactive)	4.08 (inactive)	1.85	2.17 (inactive)	-0.0861	0.916	1.1	-0.0088
C=CCNC(=O)[C@@H]1[C@H]2C(=O)O[C@H](c3ccccc3)[C@H](c3ccccc3)N2[C@H](c2ccc(O)cc2)[C@@]12C(=O)Nc1ccc(C#CCC(C(=O)OC)C(=O)OC)cc12	-0.174	0.198	-0.18	0.163	0.162	0.749	0.95	1.03 (inactive)	0.249	0.0623	1.55	1.66 (inactive)	0.918 (inactive)	1.12 (inactive)	2.32	-0.311 (inactive)	0.0539	0.482	0.387	-0.187
C=C[C@@H](C)[C@@H](OC(=O)Nc1ccc(SC)cc1)c1ccc(OCCO)cc1	0.004	0.81	0.0918	0.447	-0.202	1.41	1.26	10.5 (active)	0.051	0.0373	1.19	0.222 (inactive)	-1.58 (inactive)	-0.31 (inactive)	1.92	1.41 (inactive)	-0.106	0.172	0.194	0.0348
O=C1C2C=CC(C(O)c3cc(C(F)(F)F)cc(C(F)(F)F)c3)N(Nc3ccccc3F)C2C(=O)N1c1ccccc1 (stereo not given)	0.835	0.554	-0.0049	0.233	0.909	1.85	1.16	0.285 (inactive)	0.967	-0.202	1.11	0.503 (inactive)	0.854 (inactive)	6.9 (inactive)	3.19	-1.99 (inactive)	0.0655	-0.989	1.07	0.0061
CN(C)CCCCNC(=O)[C@H]1C[C@H]2C(=O)N[C@@H](CCCC[N+](C)(C)C)C(=O)N2[C@H]1c1ccc(O)cc1	-0.334	0.755	-0.136	-0.556	-0.661	-0.506	0.942	3.25 (inactive)	-0.31	-0.132	0.366	-0.838 (inactive)	0.0639 (inactive)	-0.682 (inactive)	-0.2	0.744 (inactive)	-0.0011	-0.0923	-0.529	-0.194
COc1cc(CO)cc(I)c1O[C@H]1C=C(C(=O)NCCO)C[C@@H](NCC2CCCCC2)[C@@H]1O	-0.149	-0.422	-0.0506	0.542	0.481	0.579	0.652	-1.14 (inactive)	0.638	0.0505	0.332	-1.94 (inactive)	-0.883 (inactive)	-0.999 (inactive)	2.65	1.69 (inactive)	-0.0719	0.323	0.793	-0.067
CN1C(=O)[C@@H]2[C@@H](CC(COc3ccccc3)=C([C@H](O)CCc3ccccc3)[C@@H]2CO)C1=O	-0.138	0.342	-0.103	-0.195	-0.492	-0.207	-0.0233	-2.39 (inactive)	-0.167	-0.236	-0.268	0.0937 (inactive)	-1.87 (inactive)	-0.537 (inactive)	-0.551	2.41 (inactive)	-0.0971	-0.358	-0.932	-0.0947
COC(=O)[C@@]1(Cc2ccc(F)cc2)[C@H]2c3cc(C(=O)N4CCCC4)n(CC4CC4)c3C[C@H]2CN1C(=O)c1ccccc1	0.349	0.149	0.0274	0.427	1.72	2.05	1.06	0.108 (inactive)	1.61	0.0274	0.649	-0.223 (inactive)	0.64 (inactive)	0.125 (inactive)	3.32	-0.475 (inactive)	0.329	0.577	1.1	0.358
CCOC(=O)C1=CC[C@@H](c2ccccc2)N(S(=O)(=O)c2ccc(C)cc2)[C@H]1C=Cc1ccccc1	0.162	-0.0855	-0.04	0.694	0.471	0.941	0.918	-3.49 (inactive)	0.47	0.0373	0.238	0.403 (inactive)	2.4 (inactive)	1.46 (inactive)	2.32	-0.812 (inactive)	-0.0146	-0.452	0.258	-0.0828
CC1CC/C=C\[C@H]2OC34C=CCN(CCN5CCOCC5)C(=O)[C@H]3N(C(C)CO)C(=O)[C@@H]4C2C(=O)O1 (stereo not given in full)	-0.246	-1.61	-0.125	-0.467	-0.939	-1.14	0.737	-0.203 (inactive)	-0.311	-0.0672	0.564	0.194 (inactive)	-0.365 (inactive)	0.0614 (inactive)	3.36	-0.476 (inactive)	-0.161	0.223	0.21	-0.156
C=CCC(OC(C)=O)[C@@H]1[C@@H](N(Cc2ccc(-c3cccc(C(F)(F)F)c3)o2)C(=O)c2ccc(C)cc2)c2cc(OCCCO)ccc2N1C(=O)Cc1ccc(OC)cc1 (stereo not given in full)	0.002	-0.315	-0.0639	0.0732	-0.489	-0.0798	-0.986	-0.287 (inactive)	0.382	0.0373	-0.118	0.9 (inactive)	0.145 (inactive)	0.0453 (inactive)	-0.639	1.34 (inactive)	-0.131	-0.0236	-0.0141	-0.0828
CCOC(=O)C1=C[C@@H](C(C)(C)C)N(S(=O)(=O)c2ccc(C)cc2)[C@H]1c1ccc(C)cc1	-0.173	0.577	0.135	1.13	1.68	0.877	0.894	-2.53 (inactive)	1.8	0.245	1.54	-0.582 (inactive)	0.0598 (inactive)	0.632 (inactive)	3.25	-1.38 (inactive)	0.273	0.552	1.02	0.157
CCOC(=O)C1=C[C@@H](C(C)(C)C)N(S(=O)(=O)c2ccc(C)cc2)[C@H]1c1cccc(Cl)c1	-0.308	0.314	0.0526	0.666	1.54	0.831	0.979	-2.24 (inactive)	0.799	-0.14	1.4	1.74 (inactive)	2.35 (inactive)	3.04 (inactive)	2.81	-0.695 (inactive)	0.195	1.04	1.08	0.301
CC(C)=CCCC(C)=CC(O)C1C=CC2C(=O)N(c3ccccc3)C(=O)C2N1Nc1ccccc1F (stereo not given)	-0.0417	-0.113	-0.138	0.498	0.765	1.49	1.09	0.314 (inactive)	-0.174	-0.329	0.945	-1.23 (inactive)	-0.347 (inactive)	-0.707 (inactive)	2.41	0.401 (inactive)	-0.166	-0.0409	0.761	-0.0828
[N-]=[N+]=Nc1ccccc1C[C@]1(C(=O)O)N=C(c2ccc(OCCCO)cc2)O[C@H]1c1ccccc1	0.0867	0.444	-0.0785	0.743	0.448	1.94	1.21	-1.4 (inactive)	0.834	-0.199	1.34	3.9 (inactive)	0.888 (inactive)	0.712 (inactive)	3.11	0.464 (inactive)	0.0116	-0.0597	0.703	-0.0828
[N-]=[N+]=NC[C@H](Cc1ccccc1)NC(=O)c1ccccc1	-0.259	0.2	-0.107	-0.168	-0.0596	-0.0451	-0.123	1.43 (inactive)	0.135	-0.0618	0.376	-1.02 (inactive)	-2.38 (inactive)	-1.27 (inactive)	0.214	1.56 (inactive)	-0.0666	0.014	-0.371	-0.14
Cc1ccccc1C(O)C1C=CC2C(=O)NC(=O)C2N1Nc1ccc(Cl)cc1Cl (stereo not given)	0.51	0.328	0.0342	0.5	1.48	1.73	1.04	0.0623 (inactive)	0.504	-0.283	0.528	-2.09 (inactive)	-2.81 (inactive)	0.797 (inactive)	2.27	-1.24 (inactive)	0.106	0.287	0.765	-0.125
C=C(C(=O)CC[C@@H](OC(=O)c1ccccc1-c1ccccc1C(=O)O)c1ccccc1OCCO)C(C)C	-0.248	0.95	-0.113	0.858	0.493	0.0729	0.838	0.16 (inactive)	0.111	0.233	1.55	-1.28 (inactive)	-0.832 (inactive)	-1.88 (inactive)	1.14	0.293 (inactive)	-0.0617	1.36	1.05	-0.112
CN1C(=O)C2C=CC(C(O)c3ccc(F)cc3)N(NC(=O)OC(C)(C)C)C2C1=O (stereo not given)	-0.179	-0.598	0.0505	0.257	1	1.68	1.38	0.186 (inactive)	0.734	-0.0464	0.219	1.19 (inactive)	2.11 (inactive)	1.71 (inactive)	3.28	-1.31 (inactive)	-0.0154	-0.205	0.816	-0.0531
